A selection: hits, their analogues and other compounds. The true share with any hit is near 7%.
JMJD2A Tudor inh – qHTS Assay for Inhibitors of JMJD2A-Tudor Domain | Lysine-specific demethylase 4A (Homo sapiens), O75164 | AlphaScreen JMJD2A-Tudor / H3K4me3 peptide binding | Potency, µM (series often up to 114 µM), for the others: at the top dose activity change, negative = inhibition, hits mostly inhibitors | hit rate 4.4% among 390,000; further: potency means the concentration at half of the fitted maximal effect; on the % scale 0 is the no-effect control and ±100 the full control effect; nearly all actives have a fitted effect of over 50% in size
GCN5L2 inh – qHTS Assay for Inhibitors of GCN5L2 | Histone acetyltransferase KAT2A (Homo sapiens), Q92830 | GCN5L2 HAT assay, ThioGlo1 CoA-SH fluorescence | Potency, µM (titrated, usually from 58.9 µM), without a hit: top-dose activity change, negative = inhibition, actives largely listed as inhibitors | hit rate 0.21% among 390,000; further: potency means the concentration at half of the fitted maximal effect; on the % scale 0 is the no-effect control and ±100 the full control effect
Target sequence (Q92830 whole entry, looked up): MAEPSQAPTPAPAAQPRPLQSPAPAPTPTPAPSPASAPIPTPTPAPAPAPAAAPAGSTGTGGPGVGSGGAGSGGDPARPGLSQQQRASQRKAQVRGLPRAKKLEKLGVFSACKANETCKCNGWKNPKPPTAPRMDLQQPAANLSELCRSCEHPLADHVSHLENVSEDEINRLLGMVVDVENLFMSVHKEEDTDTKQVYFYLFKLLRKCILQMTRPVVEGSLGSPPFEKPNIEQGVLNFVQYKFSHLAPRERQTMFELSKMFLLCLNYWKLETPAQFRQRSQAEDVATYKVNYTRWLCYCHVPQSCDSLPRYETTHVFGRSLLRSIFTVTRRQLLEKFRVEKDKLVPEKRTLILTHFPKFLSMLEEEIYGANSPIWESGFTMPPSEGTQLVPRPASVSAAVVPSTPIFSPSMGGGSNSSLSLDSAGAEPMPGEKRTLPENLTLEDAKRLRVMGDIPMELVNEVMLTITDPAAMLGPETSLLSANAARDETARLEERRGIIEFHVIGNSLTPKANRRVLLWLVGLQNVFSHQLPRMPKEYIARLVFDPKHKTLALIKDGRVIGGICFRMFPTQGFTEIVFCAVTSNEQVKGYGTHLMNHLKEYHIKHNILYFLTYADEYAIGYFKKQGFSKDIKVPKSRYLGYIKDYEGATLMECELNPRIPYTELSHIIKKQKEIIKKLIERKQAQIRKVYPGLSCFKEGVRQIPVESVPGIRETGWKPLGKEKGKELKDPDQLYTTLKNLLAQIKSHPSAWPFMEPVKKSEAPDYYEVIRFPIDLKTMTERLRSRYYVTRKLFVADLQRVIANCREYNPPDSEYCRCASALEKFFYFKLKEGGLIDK
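qHTS, 1536-well. 20nM enzyme, pH 7.5 HEPES/EDTA/Tween-20 buffer; 15 min compound preinc., RT. Start: 75uM H3(1-25), 70uM AcCoA, 50uM ThioGlo1. Read Ex340/Em540 at t=0 (autofluorescence flag) and t=20 min.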
PI5P4K alpha inh – qHTS for Inhibitors of phosphatidylinositol 5-phosphate 4-kinase (PI5P4K). Phosphatidylinositol 5-phosphate 4-kinase type-2 alpha (Homo sapiens), P48426. PI5P4Kalpha enzyme, ADP-Glo luminescence, 60 min; stronger effect = lower value. max response, %. hit rate 1.2% among 330,000. AID 652105, 2013; active means max response of -50% or lower; inconclusive means between -30% and -50%; inactive means -30% or higher; further: value at the top dose of about 77 µM; on the % scale 0 is the no-effect control and ±100 the full control effect
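Single end-point luminescence (ADP-Glo) quantified ADP from PI5P4Kalpha turnover; ATP 5 microM final, 1 h at RT, 0.1% CHAPS and 0.28 mM EGTA in HEPES pH 7.4.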
BAZ2B block – qHTS Assay for Inhibitors of BAZ2B; Bromodomain adjacent to zinc finger domain protein 2B (Homo sapiens), Q9UIF8; AlphaScreen BAZ2B-H3K14Ac peptide displacement; Potency, µM (titrated, usually from 114 µM), for the others: at the top dose activity change, negative = inhibition, most hits filed as inhibitors; hit rate 4.4% among 360,000; further: potency means the concentration at half of the fitted maximal effect; on the % scale 0 is the no-effect control and ±100 the full control effect; nearly all actives have a fitted effect of over 60% in size
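Multi-concentration screen (max 110 uM) measuring displacement of acetylated histone H3 peptide from BAZ2B by AlphaScreen, using 50 nM protein, 50 nM peptide and 10 ug/mL streptavidin donor plus Ni-chelate acceptor beads.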
HP1b chromo inh – HTS for Inhibitors of HP1-beta Chromodomain Interactions with Methylated Histone Tails | Potency, µM (series often up to 114 µM), for inactives: top-dose activity change, negative = inhibition, hits mostly inhibitors | AID 540317, 2011 | AlphaScreen HP1-beta / biotin-H3K9me3 peptide binding | hit rate 0.56% among 390,000; further: potency means the concentration at half of the fitted maximal effect; nearly all actives have a fitted effect of over 70% in size
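AlphaScreen: HP1-beta (50 nM) preformed 30 min with biotin-H3(1-18)K9me3 peptide (50 nM) in PBS pH 7.4, 0.01% Tween-20. Compound added for 30 min at RT, then streptavidin donor/nickel chelate acceptor beads (10 ug/mL) for 30 min.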
PLK1 PBD inh – qHTS for Inhibitors of PLK1-PDB (polo-like kinase 1 - polo-box domain): Primary Screen; Serine/threonine-protein kinase PLK1 (Homo sapiens), P53350; Plk1 PBD binding of FITC phosphopeptide, fluorescence polarization; Potency, µM, for the others: max response, negative = inhibition, most hits filed as inhibitors; hit rate 2.8% among 360,000; AID 720504, 2013; further: potency means the concentration at half of the fitted maximal effect; series mostly up to about 57 µM; on the % scale 0 is the no-effect control and ±100 the full control effect; nearly all actives have a fitted effect of over 65% in size
* marks the source's active call; other numbers are inactive results; ? = inconclusive; . = no result shown; [ ] = another dose, or the depositor's remark. Unless noted, the call rests on the fitted dose curve; in most records, active means well fitted curve in the direction sought with a large enough effect; inconclusive means small, poorly fitted or top-dose-only effect, or another doubt; inactive means no such curve, though single readings can be large; an effect the other way counts as inactive or inconclusive.

SMILES | JMJD2A Tudor inh | GCN5L2 inh | PI5P4K alpha inh | BAZ2B block | HP1b chromo inh | PLK1 PBD inh
CCOCCn1c(N2CCCN(C)CC2)nc2ccccc21 | . | 1% | . | . | . | .
COc1ccc(CNC(=O)C2Cc3cc(S(=O)(=O)N4CCCCCC4)ccc3N2C(C)=O)cc1 (centres undefined) | -7% | -8% | . | -2% | 3% | .
Fc1ccc(/C=N/Nc2nccnc2Cl)cc1 | -14% | -12% | -6 | 4% | -3% | 4%
Cc1cc(OC(=O)c2ccccc2Cl)cc(=O)n1C | -5% | -20% | 7 | -1% | 61% | 27µM*
COc1ccc(CNCc2ccc(C(=O)O)s2)cc1 | -8% | -2% | . | 4% | 15% | .
CCCc1cc(=O)[nH]c2nnc(SCC(=O)Nc3nccs3)n12 | 0% | 0% | -6 | 0% | 31% | -2%
CC(C(=O)Nc1ccc(C(=O)O)c(O)c1)N1C(=O)/C(=C\c2ccco2)SC1=S (centres undefined) | 7% | ? | ? | 28µM* | 21% | 9.5µM*
O=C(OCc1cn([C@@H]2CN(C(=O)c3cccs3)[C@@H](c3ccc(Cl)cc3)C[C@H]2O)nn1)c1ccccc1 | . | . | 1 | . | . | -2%
Cc1[nH][nH]c(=O)c1N=Nc1ccccc1C#N | . | -9% | . | ? | . | .
COc1ccc(/C=C2\SC(=S)N(CCCC(=O)N3CCN(C)CC3)C2=O)cc1 | ? | -2% | -10 | ? | ? | -5%
Cc1c(Cl)c(C(=O)NNC(=S)NCc2ccco2)nn1C | -26% | -1% | 0 | 14% | 23% | -22%
CC1(C)CC(=O)CC2(C1)NCC(c1ccccc1)c1c2[nH]c2ccccc12 (centres undefined) | ? | 4% | -8 | -35% | 16% | -2%
COc1cccc(C(=O)NCCSCc2c(F)cccc2Cl)c1 | ? | -7% | 2 | 6% | 4% | 21µM*
O=C(/C(N=Nc1cccc(C(F)(F)F)c1)=C(/O)c1cccs1)C(F)(F)F | 50µM* | -29% | -17 | ? | ? | -23%
Cc1nc(SCC(=O)Nc2cc(Cl)ccc2[N+](=O)[O-])nc(C)c1C | ? | -9% | -3 | 40µM* | ? | -4%
Cc1c(C(=O)N2CCCC2)c(S(=O)(=O)N2CCCCC2)c(C)n1C | -7% | ? | 4 | -11% | 48% | -11%
N#Cc1c(SCc2c(Cl)cccc2Cl)nc(N)[nH]c1=S | -24% | -16% | -65* | ? | 20% | 30µM*
CC(=O)c1cnc2c(-c3ccc(Cl)cc3)cnn2c1C | -11%[11.4 µM] | -8% | 10 | 7% | -1% | 30µM*
CCN(CC)c1ccc(NC(=O)c2cccn2-c2nnc(N3CCCCC3)s2)c(C)c1 | 50µM* | -8% | . | 32µM* | ? | .
CC(=O)Nc1sc(N/N=C\c2ccccc2Cl)nc1-c1cccs1 | ? | -10% | -10 | 15% | -3% | -6%
Cc1cc(C(=O)CN2C(=O)NC3(CCCCC3)C2=O)c(C)n1-c1ccc2c(c1)OCO2 | 56µM* | 1% | -17 | ? | ? | 24µM*
CCC(=O)NC(=S)NNC(=O)c1ccc([N+](=O)[O-])cc1 | 79µM* | -7% | . | 15%[57.1 µM] | 5% | -17%
CC(NC(=O)/C(C#N)=C/c1ccco1)c1ccccc1 (centres undefined) | -11% | -13% | -10 | 1% | 15% | -4%
Nc1ccc(-c2c3ccc(=O)cc-3oc3cc(O)ccc23)cc1C(=O)O | ? | -3% | -12 | ? | ? | 13µM*
CCOc1ccc(C(=O)CCCC(=O)c2ccc(OCC)cc2)cc1 | -10% | -24% | 0 | -15% | 47% | -3%
SMILES | JMJD2A Tudor inh | GCN5L2 inh | PI5P4K alpha inh | BAZ2B block | HP1b chromo inh | PLK1 PBD inh
COc1ccc(CN2CCOCCOCCOCCOCCOCC2)cc1 | -4% | 0% | 3 | 3% | 8% | -7%
OCCCNCc1ccc(Cl)cc1Cl | -3%[11.4 µM] | 0% | -4 | -2% | -4% | 30µM*
O=[N+]([O-])c1ccccc1/C=C/C=N/n1c(-c2ccccc2F)n[nH]c1=S | 45µM* | -18% | 37 | ? | ? | ?
COc1ccc(-c2csc(Cc3nnc(N4CCOCC4)n3-c3ccccc3)n2)cc1OC | 63µM* | 1% | . | ? | 11% | -4%
CC(c1n[nH]c(=S)n1Cc1ccccc1)N(C)C (centres undefined) | ? | 1% | -20 | -8% | -12% | 19µM*
Cc1ccc2oc(C(=O)NCC3CCOCC3)c(C)c2c1 | -5% | -2% | 14 | 4% | 21% | 3%
CC(=O)Nc1ccc(NC(=O)C(C)OC(=O)CCc2c[nH]c3ccccc23)cc1 (centres undefined) | -15% | -2% | -5 | -24% | 25% | 4%
CC1=NN(Cc2ccccc2)C(=O)/C1=C\c1ccc(N(C)C)cc1 | ? | -6% | 1 | 10µM* | ? | -2%
Cc1nc(N2CCCC2)ncc1C(=O)NCc1ccccc1Cl | -1% | 24% | . | -3% | 25% | .
CCc1ccc(-c2cn(C3CCCCC3)c(=S)[nH]2)cc1 | 28µM* | -12% | ? | 18µM* | ? | -5%
O=C(CC1SC(=O)N(c2ccccc2)C1=O)Nc1cccc2ccccc12 (centres undefined) | -27% | -27% | ? | -25% | 3% | 11µM*
COc1ccc(S(=O)(=O)NNS(=O)(=O)c2ccc(OC)c(OC)c2)cc1OC | . | . | -5 | . | . | -9%
CC(C)(C)CN1CCNC(=O)C1CC(=O)NCCN1CCCc2ccccc21 (centres undefined) | ? | -15% | -5 | -31% | 19% | -9%
CCCC(c1nnnn1CS(=O)(=O)c1ccc(C)cc1)N1CCN(c2ccccc2)CC1 (centres undefined) | -17% | -13% | -5 | -1% | 21% | -2%

Screens as filed in PubChem BioAssay.
